# PubChem BioAssay AID588849 (Broad Institute, 2011)
# Results with a measured potency or affinity are listed apart. The source made the active and inactive calls. No rule for the calls is given here.
# Biological target: CAAX prenyl protease 2 (Homo sapiens) (UniProt Q9Y256)
# Assay: human Rce1 protease inhibitors, dose response, biochemical, yeast membranes, quenched-peptide fluorescence, cherry-pick (AID 588849)
# Settings: yeast membrane fractions expressing human Rce1, quenched-peptide fluorescence, 4 h; series mostly up to 10 µM; activity change, negative = inhibition: at the top concentration
# Chain of CAAX prenyl protease 2 (Homo sapiens) (Q9Y256 whole entry, looked up): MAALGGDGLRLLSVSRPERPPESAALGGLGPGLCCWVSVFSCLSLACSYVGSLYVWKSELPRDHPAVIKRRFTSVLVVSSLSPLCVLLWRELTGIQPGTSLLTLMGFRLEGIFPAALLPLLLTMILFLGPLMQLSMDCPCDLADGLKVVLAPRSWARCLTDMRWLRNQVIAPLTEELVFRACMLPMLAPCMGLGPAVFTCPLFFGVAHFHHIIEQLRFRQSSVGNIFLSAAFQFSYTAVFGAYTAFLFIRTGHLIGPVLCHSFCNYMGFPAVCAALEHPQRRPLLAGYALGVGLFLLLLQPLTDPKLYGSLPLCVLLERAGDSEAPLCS
row,SMILES,"activity change, negative = inhibition"
1,Cc1ccc(-c2nc3ccc(C)cn3c2CC(=O)N(C)C)cc1,-1.44% (inactive)
2,COCCCn1c(N)c(C(=O)NCc2ccco2)c2nc3ccccc3nc21,-9.4% [at 3.5 µM] (inactive)
3,c1ccc(CCCN2CCN(CCOC(c3ccccc3)c3ccccc3)CC2)cc1,-11.3% (inactive)
4,CN1CC(C(=O)c2ccc(Cl)cc2)C(c2ccc(Cl)cc2Cl)C1 (centres undefined),-9.21% (inactive)
5,CN1CCN(c2ccc([N+](=O)[O-])c(Sc3nncn3C)c2)CC1,7.77% (inactive)
6,Cc1ccnc(-n2c(-c3ccco3)nc3ccccc3c2=O)c1,-11.6% (inactive)
7,Cc1nccc2c1[nH]c1ccccc12,-11% (inactive)
8,Clc1ccc(C[n+]2c(-c3ccccc3)cc(-c3ccccc3)cc2-c2ccccc2)cc1,-6.03% (inactive)
9,Cc1ccc(-c2cc(-c3ccccc3)cc(-c3ccccc3)[n+]2-c2ccccc2)cc1,-3.09% (inactive)
10,C=CCn1c(O)c(C(CC)=Nc2ccc(N(CC)CC)cc2)c(=O)[nH]c1=O,-10.2% (inactive)
11,COc1ccc2c3c([nH]c2c1)C(C)=NCC3,-20.8% (inactive)
12,C=CC[N+]1(C)CC[C@]23c4c5ccc(O)c4O[C@H]2C(=O)CC[C@@]3(O)[C@H]1C5 (some centres undefined),-13.8% (inactive)
13,CCOC(=O)[C@@H]1[C@H]2COc3ccc(Br)cc3[C@@H]2N2C(=O)N(c3cccc(C)c3)C(=O)[C@]12C,9.31% (inactive)
14,Cc1oc(-c2cccs2)nc1CSCC(=O)N1CCC2(CC1)OCCO2,-11.5% (inactive)
